In all, about 5,500 compounds went through this assay and about 2,000 (36%) were called active. Roughly 18% stayed inconclusive and do not appear here. The list shows a part of the results. A number with no mark means an inactive call. No stated cut-off is given here; in the data, active means normalized growth mostly below about 0.91 (no sharp cut-off); inconclusive means no clear call, values can overlap the other calls; inactive means mostly above about 0.92.
Assay: chemical genetic growth profiling, strain panel (AID 1159580);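 further: tested at 20 µM; growth read once vehicle control cultures reached saturation at 30 °C; 1 = growth at the plate median or of vehicle wells; lower values mean less growth of the strain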
Conditions: S. cerevisiae deletion strains, growth OD

For CC(C)C[C@H]1C(=O)N2CCC[C@H]2[C@]2(O)O[C@](NC(=O)[C@@H]3C=C4c5cccc6[nH]c(Br)c(c56)C[C@H]4N(C)C3)(C(C)C)C(=O)N12, the normalized growth (locus YAL040C, strain CLN3, active compounds read low) was 0.741 (active), the normalized growth (locus YDR150W, strain NUM1, active compounds read low) was 0.996 and the normalized growth (locus YDR363W, strain ESC2, active compounds read low) was 1.02. For the same compound, the normalized growth (locus YER002W, strain NOP16, active compounds read low) was 1.03, the normalized growth (locus YMR263W, strain SAP30, active compounds read low) was 1.01 and the normalized growth (locus YNL128W, strain TEP1, active compounds read low) was 1.03. For the same compound, the normalized growth (locus YNL153C, strain GIM3, active compounds read low) was 0.974, the normalized growth (locus YNL175C, strain NOP13, active compounds read low) was 1.04 and the normalized growth (locus YNL197C, strain WHI3, active compounds read low) was 1.01. It also gave a normalized growth (locus YNL224C, strain SQS1, active compounds read low) of 1.01, a normalized growth (locus YOR083W, strain WHI5 (second series), active compounds read low) of 1.03 and a normalized growth (locus YPL241C, strain CIN2, active compounds read low) of 0.989.

Source: PubChem BioAssay AID1159580 (chemical genetic matrix, 2015)
